# Reference: PubChem BioAssay (NCATS)
# Inconclusive results are not listed. A call without a number means that no potency is given here. Values without a mark were called inactive. Calls of active or inactive are those of the source. Calls come from the whole dose curve; as a rule, active = well fitted curve in the direction sought with a large enough effect; inconclusive = small, poorly fitted or top-dose-only effect, or another doubt; inactive = no such curve, though single readings can be large; an effect the other way counts as inactive or inconclusive.
# How the values were obtained:
# [1] = P-glycoprotein substrates identified in KB-3-1 adenocarcinoma cell line, qHTS therapeutic library screen (AID 1346986); note: nearly all actives have a fitted effect of over 60% in size
# Procedure, shortened: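 Compounds were tested in dose-response against KB-3-1 and KB-8-5-11 cells at 37 degree C for 72 h, and viability was measured by luminescence. AC50 values came from curve fitting with class-based activity calls.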
# [2] = P-glycoprotein substrates identified in KB-8-5-11 adenocarcinoma cell line, qHTS therapeutic library screen (AID 1346987); note: nearly all actives have a fitted effect of over 65% in size; for activity change, negative = cytotoxicity: series mostly up to about 44 µM
# Procedure, shortened: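 P-gp-mediated resistance screen: KB-8-5-11 cells treated 72 h with compounds in dose-response. CellTiter-Glo viability.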
Structure (SMILES),Potency [1],Potency [2],outcome [1],"activity change, negative = cytotoxicity [2]"
CC(C)[C@@H](C)/C=C/[C@@H](C)[C@H]1CC[C@H]2C3=CC=C4C[C@@H](O)CC[C@]4(C)[C@H]3CC[C@]12C,inactive,inactive,–,–
COc1cccc(-c2ccc([C@@H](Oc3cc(-c4ccc(C[C@H](N)C(=O)O)cc4)nc(N)n3)C(F)(F)F)cc2)c1,inactive,inactive,–,–
CC(=O)OC[C@@]12[C@@H](OC(C)=O)C[C@@H](C)[C@](C)([C@@H]3C[C@H]4C=CO[C@H]4O3)[C@H]1CCC[C@]21CO1,inactive,inactive,–,–
OC[C@H]1O[C@@H](OC(CCCCc2ccc(O)cc2)CCc2ccc(O)cc2)[C@H](O[C@@H]2OC[C@](O)(CO)[C@H]2O)[C@@H](O)[C@@H]1O (some centres undefined),inactive,inactive,–,–
CC(=O)[C@@H]1CC[C@]2(C(=O)O)CC[C@]3(C)C(CCC4[C@@]5(C)CC[C@H](O)C(C)(C)C5CC[C@]43C)C12 (some centres undefined),inactive,inactive,–,–
C/C(=C\CO)CC/C=C(\C)C(=O)O[C@H]1[C@H](OC2OC=C(C(=O)O)C3CCC(C)(O)C23)O[C@H](CO)[C@@H](O)[C@@H]1O (some centres undefined),inactive,inactive,–,–
C[C@@H]1O[C@@H](O[C@@H]2[C@@H](O)[C@H](O[C@@H]3[C@@H](O)[C@@H](O)[C@H](O[C@H]4[C@H](OC(=O)[C@]56CCC(C)(C)C[C@H]5C5=CCC7[C@@]8(C)C[C@H](O)[C@H](O[C@@H]9O[C@@H](C)[C@H](O)[C@@H](O)[C@H]9O)[C@@](C)(CO)C8CC[C@@]7(C)[C@]5(C)C[C@H]6O)O[C@H](C)[C@H](O)[C@@H]4O)O[C@H]3C)OC[C@H]2O)[C@H](O)[C@H](O)[C@H]1O (some centres undefined),–,–,inactive [at 9.29 µM],4.66% [at 9.29 µM]
CC1(C)OC(=O)C(OCC2CC2)=C1c1ccc(S(C)(=O)=O)cc1,inactive,inactive,–,–
CC1(C)C(=O)N2c3ccccc3[C@]3(CC(n4cnc5ccccc5c4=O)C(=O)O3)[C@H]2N1O (some centres undefined),inactive,inactive,–,–
COC1CC(OC2CCC3(C)C(=CCC4C3CCC3(C)C(C(C)O)CCC43O)C2)OC(C)C1OC1OC(C)C(OC2OC(COC3OC(COC4OC(CO)C(O)C(O)C4O)C(O)C(O)C3O)C(O)C(O)C2O)C(OC)C1O (centres undefined),–,–,inactive [at 9.29 µM],4.62% [at 9.29 µM]
C=C1C(=O)O[C@H]2[C@H]1[C@@H](OC(=O)C(C)CO)C[C@@]1(C)[C@H](O)CCC(=O)[C@H]21 (some centres undefined),inactive,inactive,–,–
Cc1cc(C)cc(NC(=O)Cc2ccc(OC(C)(C)C(=O)O)cc2)c1,inactive,inactive,–,–
O=c1c2ccccc2nc2n1CCC2O (centres undefined),inactive,inactive,–,–
CC(C)(C)NCC(O)COc1cccc2c1CCCC2=O (centres undefined),inactive,inactive,–,–
CC(C)=CCC[C@](C)(O[C@@H]1O[C@H](CO[C@@H]2OC[C@@H](O)[C@H](O)[C@H]2O)[C@@H](O)[C@H](O)[C@H]1O)[C@H]1CC[C@]2(C)[C@@H]1[C@H](O)C[C@@H]1[C@@]3(C)CC[C@H](O[C@@H]4O[C@H](CO)[C@@H](O)[C@H](O)[C@H]4O[C@@H]4O[C@H](CO)[C@@H](O)[C@H](O)[C@H]4O)C(C)(C)[C@@H]3CC[C@]12C,inactive,inactive,–,–
CCOc1ccc(-c2ccc(Cn3c(CC(C)(C)C(=O)O)c(SC(C)(C)C)c4cc(OCc5ccc(C)cn5)ccc43)cc2)cn1,inactive,inactive,–,–
C=CC(C)(C)O[C@@H]1O[C@H](CO[C@@H]2OC[C@](O)(CO)[C@H]2O)[C@@H](O)[C@H](O)[C@H]1O,inactive,inactive,–,–
NC1CCC(N[C@@H]2C[C@H]2c2ccccc2)CC1 (some centres undefined),inactive,inactive,–,–
O=C(O)c1cc(O[C@@H]2O[C@H](CO[C@@H]3OC[C@@H](O)[C@H](O)[C@H]3O)[C@@H](O)[C@H](O)[C@H]2O)c2ccccc2c1O,inactive,inactive,–,–
CC(C)(O)/C=C1/C(=O)C(C)(C)C(=O)C(C)(C)C1(O)O[C@@H]1O[C@H](COC(=O)c2cc(O)c(O)c(O)c2)[C@@H](O)[C@H](O)[C@H]1O (some centres undefined),inactive,inactive,–,–
C/C=C1/[C@H](O[C@@H]2O[C@H](CO)[C@@H](O)[C@H](O)[C@H]2O)OC=C(C(=O)OC)[C@H]1CC(=O)O[C@@H]1O[C@H](CO)[C@@H](O)[C@H](O)[C@H]1O,inactive,inactive,–,–
CC(C)NC[C@H](O)COc1ccc(CCOCC2CC2)cc1,inactive,inactive,–,–
CCC(CCO[C@@H]1O[C@H](CO[C@H]2OC[C@](O)(CO)[C@H]2O)[C@@H](O)[C@H](O)[C@H]1O)C(C)(C)O (some centres undefined),inactive,inactive,–,–
CC1CC(=O)C2=C(O1)OC1(C)CCC3C(C)(C)C=CC(=O)C3(C)C1C2 (centres undefined),inactive,inactive,–,–
CCC(C)(O)C(O)C(=O)OCc1ccc(O[C@@H]2O[C@H](CO)[C@@H](O)[C@H](O)[C@H]2O)cc1 (some centres undefined),inactive,inactive,–,–
COc1ccc2c(c1)O[C@H](O[C@@H]1O[C@H](CO)[C@@H](O)[C@H](O)[C@H]1O)C(=O)N2,inactive,inactive,–,–
CC(=O)O[C@H]1C[C@@H]2[C@]3(CC[C@]4(C)[C@@H](C5(C)CCC(C(C)(C)O)O5)[C@@H](O)C[C@@]24C)C[C@@]32CC[C@H](O[C@@H]3OC[C@@H](O)[C@H](O)[C@H]3O)C(C)(C)[C@H]12 (some centres undefined),inactive,inactive,–,–
